Experimental data as given in PubChem BioAssay AID504430 (National Center for Advancing Translational Sciences (NCATS), 2011).
The list shows a part of the results. Active and inactive are the calls of the source.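 Rule for the calls: active = compounds that block the splicing kinase Clk1 enough to give a fitted half-inhibition concentration; inactive = the rest.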

target: Dual specificity protein kinase CLK1 (Homo sapiens) (UniProt P49759); test: Kinase Inhibition Study on Inhibitors of CDC-like Kinase 1 (Reaction Biology data); conditions: recombinant Clk1 kinase assay, 10 uM ATP
Sequence (P49759 whole entry, looked up, canonical isoform): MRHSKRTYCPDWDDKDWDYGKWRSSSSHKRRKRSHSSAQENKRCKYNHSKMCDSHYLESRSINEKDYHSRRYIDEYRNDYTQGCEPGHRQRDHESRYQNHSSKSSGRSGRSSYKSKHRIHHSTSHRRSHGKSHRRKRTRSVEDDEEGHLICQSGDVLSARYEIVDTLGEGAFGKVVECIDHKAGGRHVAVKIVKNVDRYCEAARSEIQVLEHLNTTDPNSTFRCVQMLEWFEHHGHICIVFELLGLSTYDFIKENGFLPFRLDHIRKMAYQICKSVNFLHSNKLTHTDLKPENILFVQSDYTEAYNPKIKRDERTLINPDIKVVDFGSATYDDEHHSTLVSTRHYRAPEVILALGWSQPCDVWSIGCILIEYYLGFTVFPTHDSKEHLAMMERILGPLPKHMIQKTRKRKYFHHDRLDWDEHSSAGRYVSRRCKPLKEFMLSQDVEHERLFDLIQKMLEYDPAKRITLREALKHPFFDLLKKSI
Description: NIH Molecular Libraries Probe Production Centers Network [MLPCN] NIH Chemical Genomics Center [NCGC] MLPCN Grant: 1R03MH084827-01 Assay Submitter (PI): Tom Misteli NCGC Assay Overview: Alternative splicing of pre-mRNAs plays a major role in the regulation of eukaryotic gene expression. Alternative splicing is now thought to be one of the primary reasons for the complexity of higher organisms leading to an average of three protein isoforms per gene. Aberrant splicing can lead to a number of diseases and is known to play a role in rare genetic diseases such as progeria syndrome. Hutchinson-Gilford Progeria Syndrome (HGPS) is a pediatric premature aging disease caused by a spontaneous mutation in the lamin A/C (LMNA) gene due to a single point mutation in the lamin A gene effecting 1 in 4 million people. To identify both specific splicing modulators of the lamin A gene as well as general splicing modulators, a cell-based HTS assay was developed using a minigene reporter system (AIDs, 1459 & 1487). […] This AID summarizes the characterization of lead compounds in Clk1.
All kinase reactions were performed using 10 uM ATP in the assay. 100% activity was taken from kinase reactions with DMSO alone (the vehicle used for compound stock solutions).

Potency, active:
CC(Nc1ncnc2ccc(-c3ccc4c(c3)OCO4)cc12)c1ccco1 (stereo not drawn) 5.75 µM
c1nc(N2CCOCC2)c2cc(-c3ccc4c(c3)OCO4)ccc2n1 1.11 µM
CN(Cc1cncn1C)c1ncnc2ccc(-c3ccc4c(c3)OCO4)cc12 2.8 µM
